From PubChem BioAssay

target: Voltage-gated potassium channel subunit beta-2 (Rattus norvegicus) (UniProt P62483); assay: KvBeta enzyme negative modulators, primary screen, biochemical, NADPH fluorescence (AID 622;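 active = fluorescence slope higher than the sample average by over 3 SD, cut at about -0.22 in these data, passing the limit was not always enough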;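 also: slope of raw intensity against log time taken from 70 to 1610 s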); settings: recombinant KvBeta, 4-cyanobenzaldehyde reduction, at 10 µM, stronger effect = higher value
Sequence (P62483 whole entry, looked up): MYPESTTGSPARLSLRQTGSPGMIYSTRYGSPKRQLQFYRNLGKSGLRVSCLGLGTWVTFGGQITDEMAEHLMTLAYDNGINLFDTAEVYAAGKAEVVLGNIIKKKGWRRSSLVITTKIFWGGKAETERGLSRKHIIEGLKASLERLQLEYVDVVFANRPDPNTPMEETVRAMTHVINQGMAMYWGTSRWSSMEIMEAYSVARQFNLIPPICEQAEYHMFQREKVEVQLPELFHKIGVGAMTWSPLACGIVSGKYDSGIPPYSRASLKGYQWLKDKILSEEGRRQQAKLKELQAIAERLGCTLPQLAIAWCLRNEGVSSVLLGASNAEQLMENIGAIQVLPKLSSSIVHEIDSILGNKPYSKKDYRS

Fluorescence slope, inactive:
O=C(c1ccccc1F)N1CCC(N2CCCCCC2)CC1 -0.493
CCOc1ccc(CCNC(=O)C(O)c2ccccc2)cc1 (stereo not drawn) -0.517
CCN(CC)CCN1C(=O)C(=O)/C(=C(/O)c2ccc(C)cc2)C1c1cccnc1 (stereo not drawn) -0.426
C=CCOC(=O)C1=C(C)NC(SCC(=O)N(CC)CC)=C(C#N)C1c1ccco1 (stereo not drawn) -0.417
CCOC(=O)CSc1nc(N)c(C#N)c(-c2ccc(OC)cc2)c1C#N -0.52
COc1ccc(OC)c(NC(=O)CSC2=C(C#N)C(c3ccco3)C3=C(CCCC3=O)N2)c1 (stereo not drawn) -0.404
CCCOc1ccc(N2C(=O)CC(N(Cc3ccc(S(N)(=O)=O)cc3)C(=O)CC)C2=O)cc1 (stereo not drawn) -0.326
Cc1ccc2[nH]c3c(c2c1)CCCC3C(N)=O (stereo not drawn) -0.508
COc1ccc(C=NCCC2(O)CC(C)N(C)CC2C)cc1 (stereo not drawn) -0.427
CC(C)(C)C1CCC2(CC1)C(C#N)=C(SCC(=O)Nc1ccccc1)NC(=O)C2C#N (stereo not drawn) -0.461
CC1(C)Cc2c(C#N)c(NCCc3ccccc3)nc(-c3ccco3)c2CO1 -0.122
CCOC(=O)c1cc2cc(OC)ccc2[nH]1 -0.497
COC(=O)CSC1=C(C#N)C(=O)NC2(CCCCC2)S1 -0.493
CCOC(=O)CC1=C(C(=O)OCC)C(c2ccc(OC)c(OC)c2)C(C#N)=C(N)O1 (stereo not drawn) -0.359
COC(=O)c1ccc(OC(=O)c2ccc(OC)c(OC)c2)c(OC)c1 -0.491
CCOc1ccc(/C(O)=C2/C(=O)C(=O)N(CCN(C)C)C2c2ccccc2)cc1Cl (stereo not drawn) -0.502
O=CN1CCN(C(=O)CN2C(=O)c3ccccc3C2=O)CC1 -0.452
CC(C)Oc1ccc(Cc2c(O)nc(NCCCN(C)C)[nH]c2=O)cc1 -0.396
CC(=O)c1c(C)c2c(n1CCN(C)C)CCCC2 -0.521
Cc1ccc(C2C(C(=O)c3cc4ccccc4o3)=C(O)C(=O)N2CCCN(C)C)cc1 (stereo not drawn) -0.414
COC(=O)c1ccc(=O)n(Cc2ccco2)c1 -0.404
COc1ccc(OC)c(NC(=O)CSc2nnc(-c3ccco3)n2-c2ccc(C(=O)O)cc2)c1 -0.505
Cn1c(NCCN2CCCCC2)cc(=O)n(C)c1=O -0.492
N#CC1=C(N)NC(SCc2ccc(F)cc2)=C(C#N)C12CCCCC2 -0.404
Cc1nc2oc(C(=O)c3ccc(Br)cc3)c(N)c2c2c1COC(C)(C)C2 -0.532
Cc1nnc2n(Cc3ccccc3)c(=O)c3c4c(sc3n12)CN(Cc1ccccc1)CC4 -0.423
N#CCSc1nc2sc3c(c2c(=O)n1C1CCCCC1)CCCC3 -0.354
COc1cccc(/C=C2/CN(C)CC3=C2OC(N)=C(C#N)C3c2cccc(OC)c2)c1 (stereo not drawn) -0.289
Cc1noc(NS(=O)(=O)c2ccc(NC(=O)COc3ccccc3)cc2)c1C -0.376
COc1ccccc1-c1nnc2sc(COc3ccccc3)nn12 -0.444
CCc1nnc(NC(=O)CSc2nc(C)c3c(c2C#N)CCCC3)s1 -0.446
Cn1c(=O)c2c(nc(SCCN3CCCCC3)n2Cc2ccc(Cl)cc2)n(C)c1=O -0.526
Cc1ccc(C(=O)C2=C(O)C(=O)N(c3ncccn3)C2c2cccc(Cl)c2)o1 (stereo not drawn) -0.287
COC(=O)C1=C(C)OC(N)=C(C#N)C1c1ccc(OC)c(OC)c1OC (stereo not drawn) -0.557
O=c1c(-c2ccc3c(c2)OCCO3)c(C(F)(F)F)oc2cc(O)cc(O)c12 -0.533
C=CCNc1nc(-c2ccc(O)c(C(N)=O)c2)cs1 -0.465
C=CCOc1nc2c(c(=O)n(Cc3ccc(Cl)c(Cl)c3)c(=O)n2C)n1C -0.492
S=c1nc(-c2ccccc2)[nH]n1-c1ccccc1 -0.454
O=C(O)CC(NCc1ccco1)C(=O)OCC1CCCO1 (stereo not drawn) -0.369

target: Voltage-gated potassium channel subunit beta-2 (Rattus norvegicus) (UniProt P62483); assay: KvBeta positive modulators, primary screen, biochemical, NADPH fluorescence (AID 623); settings: Recombinant KvBeta, NADPH fluorescence decrease slope, 10 min; at 10 µM; stronger effect = lower value;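 also: fluorescence intensity change per second fitted from 20 to 320 s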

NADPH fluorescence slope, inactive:
O=C(c1ccccc1F)N1CCC(N2CCCCCC2)CC1 -1.4e-05
CCOc1ccc(CCNC(=O)C(O)c2ccccc2)cc1 (stereo not drawn) -4.4e-05
CCN(CC)CCN1C(=O)C(=O)/C(=C(/O)c2ccc(C)cc2)C1c1cccnc1 (stereo not drawn) -5.7e-05
C=CCOC(=O)C1=C(C)NC(SCC(=O)N(CC)CC)=C(C#N)C1c1ccco1 (stereo not drawn) -1.8e-05
CCOC(=O)CSc1nc(N)c(C#N)c(-c2ccc(OC)cc2)c1C#N -3.8e-05
COc1ccc(OC)c(NC(=O)CSC2=C(C#N)C(c3ccco3)C3=C(CCCC3=O)N2)c1 (stereo not drawn) -0.000112
CCCOc1ccc(N2C(=O)CC(N(Cc3ccc(S(N)(=O)=O)cc3)C(=O)CC)C2=O)cc1 (stereo not drawn) 1.9e-05
Cc1ccc2[nH]c3c(c2c1)CCCC3C(N)=O (stereo not drawn) -2.9e-05
COc1ccc(C=NCCC2(O)CC(C)N(C)CC2C)cc1 (stereo not drawn) -6e-05
CC(C)(C)C1CCC2(CC1)C(C#N)=C(SCC(=O)Nc1ccccc1)NC(=O)C2C#N (stereo not drawn) 9.2e-06
CC1(C)Cc2c(C#N)c(NCCc3ccccc3)nc(-c3ccco3)c2CO1 5.1e-06
CCOC(=O)c1cc2cc(OC)ccc2[nH]1 -9.6e-05
COC(=O)CSC1=C(C#N)C(=O)NC2(CCCCC2)S1 -4.7e-05
CCOC(=O)CC1=C(C(=O)OCC)C(c2ccc(OC)c(OC)c2)C(C#N)=C(N)O1 (stereo not drawn) 6.8e-06
COC(=O)c1ccc(OC(=O)c2ccc(OC)c(OC)c2)c(OC)c1 -0.000121
CCOc1ccc(/C(O)=C2/C(=O)C(=O)N(CCN(C)C)C2c2ccccc2)cc1Cl (stereo not drawn) -5.4e-05
O=CN1CCN(C(=O)CN2C(=O)c3ccccc3C2=O)CC1 -0.000158
CC(C)Oc1ccc(Cc2c(O)nc(NCCCN(C)C)[nH]c2=O)cc1 -1e-05
CC(=O)c1c(C)c2c(n1CCN(C)C)CCCC2 -1.7e-05
Cc1ccc(C2C(C(=O)c3cc4ccccc4o3)=C(O)C(=O)N2CCCN(C)C)cc1 (stereo not drawn) -4.9e-05
COC(=O)c1ccc(=O)n(Cc2ccco2)c1 -1.8e-06
COc1ccc(OC)c(NC(=O)CSc2nnc(-c3ccco3)n2-c2ccc(C(=O)O)cc2)c1 -3.4e-05
Cn1c(NCCN2CCCCC2)cc(=O)n(C)c1=O -0.000171
N#CC1=C(N)NC(SCc2ccc(F)cc2)=C(C#N)C12CCCCC2 -4.7e-05
Cc1nc2oc(C(=O)c3ccc(Br)cc3)c(N)c2c2c1COC(C)(C)C2 -5.4e-05
Cc1nnc2n(Cc3ccccc3)c(=O)c3c4c(sc3n12)CN(Cc1ccccc1)CC4 -5e-05
N#CCSc1nc2sc3c(c2c(=O)n1C1CCCCC1)CCCC3 -1.5e-05
COc1cccc(/C=C2/CN(C)CC3=C2OC(N)=C(C#N)C3c2cccc(OC)c2)c1 (stereo not drawn) 4.6e-07
Cc1noc(NS(=O)(=O)c2ccc(NC(=O)COc3ccccc3)cc2)c1C -3.7e-05
COc1ccccc1-c1nnc2sc(COc3ccccc3)nn12 -0.000151
CCc1nnc(NC(=O)CSc2nc(C)c3c(c2C#N)CCCC3)s1 4.7e-06
Cn1c(=O)c2c(nc(SCCN3CCCCC3)n2Cc2ccc(Cl)cc2)n(C)c1=O -1.5e-05
Cc1ccc(C(=O)C2=C(O)C(=O)N(c3ncccn3)C2c2cccc(Cl)c2)o1 (stereo not drawn) -2.1e-05
COC(=O)C1=C(C)OC(N)=C(C#N)C1c1ccc(OC)c(OC)c1OC (stereo not drawn) -8.1e-05
O=c1c(-c2ccc3c(c2)OCCO3)c(C(F)(F)F)oc2cc(O)cc(O)c12 -4e-05
C=CCNc1nc(-c2ccc(O)c(C(N)=O)c2)cs1 -0.000295
C=CCOc1nc2c(c(=O)n(Cc3ccc(Cl)c(Cl)c3)c(=O)n2C)n1C -0.000116
S=c1nc(-c2ccccc2)[nH]n1-c1ccccc1 3.3e-06
O=C(O)CC(NCc1ccco1)C(=O)OCC1CCCO1 (stereo not drawn) -2.3e-05
